For orientation: AC50 means the midpoint of the concentration-response curve, whichever way the signal moves.

Experiment [1] is described as follows: BSK_LPS_PGE2: BioMAP Diversity Plus: LPS Assay for Prostaglandin E2 (PGE2) Biomarker Activity (AID 2283082).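 On AC50: secreted prostaglandin E2 measured by ELISA in LPS-stimulated co-culture.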 Conditions: primary human HUVEC with PBMC; actives raise or lower the signal. The method, boiled down:
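Primary human endothelial cells and blood mononuclear cells, co-cultured with LPS, receive test chemical; PGE2 ELISA follows at 24 h, with SRB-stained parallel cultures flagging cytotoxicity.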

Read-out in experiment [2]: Macrophage colony-stimulating factor (MCSF), CSF1 (gene 1435)
Nature of the experiment: BSK_LPS_MCSF: BioMAP Diversity Plus: LPS Assay for Macrophage colony-stimulating factor (MCSF) Biomarker Activity (AID 2283083). The conditions noted are these: primary human HUVEC with PBMC; actives raise or lower the signal. The gist of the method: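 Bidirectional fitting against DMSO was applied to M-CSF levels read by ELISA at 24 h post-dose. The system pairs human umbilical vein endothelium with peripheral blood mononuclear cells; parallel SRB staining tracked cytotoxicity.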

Read-out in experiment [3]: Tissue Factor, F3 (gene 2152)
Nature of the experiment: BSK_LPS_TissueFactor: BioMAP Diversity Plus: LPS Assay for Tissue Factor Biomarker Activity (AID 2283084). Conditions: primary human HUVEC with PBMC; actives raise or lower the signal. The gist of the method: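 Compound was added to an endothelial cell/PBMC co-culture, and after 24 h tissue factor (CD142) was read by ELISA. Gain or loss of signal was fitted against a DMSO baseline, and parallel SRB staining (560 nm) tracked overt cytotoxicity.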

Read-out in experiment [4]: Tumor necrosis factor (Homo sapiens) (UniProt P01375)
The experiment can be described thus: BSK_LPS_TNFa: BioMAP Diversity Plus: LPS Assay for Tumour Necrosis Factor alpha (TNFa) Biomarker Activity (AID 2283085).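 On AC50: TNFa protein level quantified by ELISA in the co-culture.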 Conditions: primary human HUVEC with PBMC; actives raise or lower the signal. The method, boiled down:
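ELISA-based TNFa endpoint in a human endothelial–PBMC co-culture sampled 24 h post-exposure. Curves were fitted in both directions using DMSO as baseline of activity.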

Read-out in experiment [5]: Vascular cell adhesion molecule 1 (VCAM1), VCAM1 (gene 7412)
The experiment can be described thus: BSK_LPS_VCAM1: BioMAP Diversity Plus: LPS Assay for Vascular cell adhesion molecule 1 (VCAM1) Biomarker Activity (AID 2283086). The conditions noted are these: primary human HUVEC with PBMC; actives raise or lower the signal. The method, boiled down: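 Measured by ELISA: VCAM-1 in LPS-activated HUVEC/PBMC co-cultures 24 h after treatment. Values reflect bidirectional fitting with DMSO as baseline.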

Read-out in the next experiment: CD38, CD38 (gene 952)
The experiment can be described thus: BSK_SAg_CD38: BioMAP Diversity Plus: SAg Assay for CD38 Biomarker Activity (AID 2283087). The conditions noted are these: primary human HUVEC with PBMC; actives raise or lower the signal. The gist of the method:
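Measures CD38 on a human endothelial/PBMC co-culture driven by SEB and TSST-1, 24 h after compound exposure, using ELISA with fluorescence detection; DMSO defines baseline for bidirectional curve fitting.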

Read-out in the next experiment: CD40, CD40 (gene 958)
The experiment can be described thus: BSK_SAg_CD40: BioMAP Diversity Plus: SAg Assay for CD40 Biomarker Activity (AID 2283088). The conditions noted are these: primary human HUVEC with PBMC; actives raise or lower the signal. The gist of the method:
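CD40 is measured by fluorescence ELISA in an endothelial/PBMC primary human co-culture at 24 h post-dose. Fitting is bidirectional, DMSO baseline. Parallel SRB staining (560 nm) flags cytotoxicity.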

Read-out in the next experiment: CD69, CD69 (gene 969)
Nature of the experiment: BSK_SAg_CD69: BioMAP Diversity Plus: SAg Assay for CD69 Biomarker Activity (AID 2283089).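 On AC50: cell surface CD69 protein quantified by ELISA with fluorescence detection.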 The conditions noted are these: primary human HUVEC with PBMC; actives raise or lower the signal. The gist of the method:
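Endothelial/PBMC co-culture; chemical added; 24 h incubation; CD69 ELISA with fluorescence detection; bidirectional fit vs DMSO.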

Read-out in experiment [6]: Monocyte Chemoattractant Protein-1 (MCP1), CCL2 (gene 6347)
The experiment can be described thus: BSK_SAg_MCP1: BioMAP Diversity Plus: SAg Assay for Monocyte Chemoattractant Protein-1 (MCP1) Biomarker Activity (AID 2283090). The conditions noted are these: primary human HUVEC with PBMC; actives raise or lower the signal. The method, boiled down:
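Values derive from bidirectional fitting of ELISA-measured MCP1 against DMSO controls. Readings were taken 24 h after dosing human vascular endothelial cells co-cultured with peripheral blood mononuclear cells under superantigen stimulation.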

Read-out in experiment [7]: E-selectin (Homo sapiens) (UniProt P16581)
The experiment can be described thus: BSK_SAg_Eselectin: BioMAP Diversity Plus: SAg Assay for Eselectin Biomarker Activity (AID 2283091). The conditions noted are these: primary human HUVEC with PBMC; actives raise or lower the signal. The gist of the method: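 Cell-surface E-selectin is read by ELISA at 24 h in the SAg co-culture of HUVEC and PBMC. Curves are fitted in both directions relative to DMSO. Parallel SRB total-protein staining tracks overt toxicity.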

Read-out in experiment [8]: Monokine induced gamma interferon (MIG), CXCL9 (gene 4283)
The experiment can be described thus: BSK_SAg_MIG: BioMAP Diversity Plus: SAg Assay for Monokine induced gamma interferon (MIG) Biomarker Activity (AID 2283092). The conditions noted are these: primary human HUVEC with PBMC; actives raise or lower the signal. The gist of the method: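 Measures CXCL9 protein by ELISA in a human vascular primary-cell co-culture (umbilical vein endothelium with PBMC) 24 h after chemical addition. Activity is scored up or down from the DMSO control.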

Experiment [9] is described as follows: BSK_SAg_PBMCCytotoxicity: PBMC Cytotoxicity Assessment in the BioMAP Diversity Plus: SAg Assay (AID 2283093).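 Further: PBMC viability measured as Alamar Blue reduction fluorescence at 546/580 nm; fitted both ways against DMSO so a hit may be loss or gain of signal.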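 On AC50: PBMC superantigen activated with SEB plus TSST-1 one hour after compound addition.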 The conditions noted are these: primary human HUVEC with PBMC. The gist of the method:
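Alamar Blue reduction (6 h, 546/580 nm) reports PBMC cytotoxicity after 90 h superantigen activation (SEB, TSST-1; 20 ng/mL final each) with 1 h compound pre-treatment. Gain or loss of signal fitted versus DMSO.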

Read-out in experiment [10]: Interleukin-8 (IL8), CXCL8 (gene 3576)
Nature of the experiment: BSK_SAg_IL8: BioMAP Diversity Plus: SAg Assay for Interleukin-8 (IL8) Biomarker Activity (AID 2283094). The conditions noted are these: primary human HUVEC with PBMC; actives raise or lower the signal. The method, boiled down: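 Primary human endothelial cells with PBMC, exposed 24 h; IL-8 determined by ELISA, analysed bidirectionally relative to DMSO.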

Experiment [11] can be described thus: BSK_SAg_SRB: Viability Assessment in the BioMAP Diversity Plus: SAg Assay (AID 2283096).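 Further: cells read one day after compound addition; hits may be either gain or loss of signal compared with DMSO.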 The conditions noted are these: primary human HUVEC with PBMC. The gist of the method: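 This overt-cytotoxicity endpoint quantifies protein in human endothelial/PBMC co-cultures at 24 h using SRB absorbance (560 nm) after trichloroacetic acid fixation. Values reflect signal change from the DMSO negative control, fitted bidirectionally.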

Experiment [12] addresses human CYP1A1, CYP1A1 (gene 1543) (UniProt P04798). Nature of the experiment: NVS_ADME_hCYP1A1: NovaScreen (NVS) CYP450-related Enzyme Activity (ADME) Assay for human CYP1A1 (AID 2283100; active means hit-call score of the fitted dose curve at least 0.9, where 1 is the maximum). The method, boiled down:
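Chemicals were first tested in duplicate at 10 uM, and those passing a 30% inhibition threshold were rerun as concentration series topping at 20 uM. Fluorescence read-out of recombinant enzyme turnover after 1 h, relative to acetonitrile.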

Experiment [13] in a line: BSK_SAg_Proliferation: Cell Proliferation Assessment in the BioMAP Diversity Plus: SAg Assay (AID 2283095).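 Further: relative cell number as total protein by SRB absorbance in sub-confluent culture.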 The conditions noted are these: primary human HUVEC with PBMC. The method, boiled down:
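A human primary co-culture of umbilical vein endothelium and blood mononuclear cells receives compound; relative cell number is quantified at 96 h by SRB staining and 560 nm absorbance, with DMSO-referenced bidirectional curve fitting.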

Experiment [14] concerns the target human CYP1A2, CYP1A2 (gene 1544) (UniProt P05177). The experiment can be described thus: NVS_ADME_hCYP1A2: NovaScreen (NVS) CYP450-related Enzyme Activity (ADME) Assay for human CYP1A2 (AID 2283102; active means hit-call score of the fitted dose curve at least 0.9, where 1 is the maximum;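 further: fluorescence from turnover of a fluorogenic substrate by recombinant insect-cell CYP1A2; potency for inhibition since loss of fluorescence marks reduced CYP1A2 activity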). The gist of the method:
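Enzyme activity of insect-cell-expressed human CYP1A2 measured by fluorescence 0.5 h after compound addition, relative to acetonitrile. Compounds first tested in duplicate at 10 uM, actives followed up in concentration series.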

Records with an inconclusive call do not appear. Active and inactive are the calls of the source. How the source made its calls, unless noted: active means hit-call score of the fitted dose curve at least 0.9, where 1 is the maximum; inactive means score below 0.9.

E-selectin (Homo sapiens), sequence (P16581 whole entry, looked up): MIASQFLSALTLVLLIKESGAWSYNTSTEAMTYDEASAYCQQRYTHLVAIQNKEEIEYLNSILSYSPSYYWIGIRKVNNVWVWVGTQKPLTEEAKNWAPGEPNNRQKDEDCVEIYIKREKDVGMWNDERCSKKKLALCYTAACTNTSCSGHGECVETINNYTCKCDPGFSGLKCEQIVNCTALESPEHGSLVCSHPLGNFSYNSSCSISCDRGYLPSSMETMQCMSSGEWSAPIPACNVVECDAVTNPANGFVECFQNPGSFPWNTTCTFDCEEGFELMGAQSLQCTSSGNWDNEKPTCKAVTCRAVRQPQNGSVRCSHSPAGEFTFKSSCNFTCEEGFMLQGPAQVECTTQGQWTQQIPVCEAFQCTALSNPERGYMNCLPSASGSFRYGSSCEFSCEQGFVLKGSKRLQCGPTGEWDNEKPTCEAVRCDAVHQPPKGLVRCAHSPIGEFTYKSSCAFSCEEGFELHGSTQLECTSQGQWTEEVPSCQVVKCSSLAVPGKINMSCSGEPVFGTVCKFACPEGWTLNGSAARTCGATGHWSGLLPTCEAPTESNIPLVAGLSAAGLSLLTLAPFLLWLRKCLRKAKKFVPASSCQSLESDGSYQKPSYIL
Tumor necrosis factor (Homo sapiens), sequence (P01375 whole entry, looked up): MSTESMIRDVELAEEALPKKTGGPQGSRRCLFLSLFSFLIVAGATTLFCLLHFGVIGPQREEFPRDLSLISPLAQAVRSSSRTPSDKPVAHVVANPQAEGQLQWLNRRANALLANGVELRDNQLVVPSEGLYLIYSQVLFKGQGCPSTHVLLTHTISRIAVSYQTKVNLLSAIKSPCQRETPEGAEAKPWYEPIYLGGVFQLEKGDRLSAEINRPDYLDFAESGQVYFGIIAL
human CYP1A2, CYP1A2 (gene 1544), sequence (P05177 whole entry, looked up): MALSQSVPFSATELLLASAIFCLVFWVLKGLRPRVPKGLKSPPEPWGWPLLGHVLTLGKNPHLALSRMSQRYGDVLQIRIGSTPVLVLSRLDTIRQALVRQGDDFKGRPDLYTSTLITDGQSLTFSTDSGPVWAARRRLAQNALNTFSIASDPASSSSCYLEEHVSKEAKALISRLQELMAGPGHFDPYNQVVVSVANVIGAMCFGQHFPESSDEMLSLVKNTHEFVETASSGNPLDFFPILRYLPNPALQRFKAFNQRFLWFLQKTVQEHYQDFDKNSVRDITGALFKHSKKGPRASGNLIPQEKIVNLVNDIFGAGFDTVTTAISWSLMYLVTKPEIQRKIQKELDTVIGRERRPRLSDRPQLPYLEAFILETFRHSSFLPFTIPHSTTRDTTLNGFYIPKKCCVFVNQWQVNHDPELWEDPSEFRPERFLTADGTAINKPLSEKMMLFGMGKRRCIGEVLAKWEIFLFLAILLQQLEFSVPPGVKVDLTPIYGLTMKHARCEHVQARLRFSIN
human CYP1A1, CYP1A1 (gene 1543), sequence (P04798 whole entry, looked up): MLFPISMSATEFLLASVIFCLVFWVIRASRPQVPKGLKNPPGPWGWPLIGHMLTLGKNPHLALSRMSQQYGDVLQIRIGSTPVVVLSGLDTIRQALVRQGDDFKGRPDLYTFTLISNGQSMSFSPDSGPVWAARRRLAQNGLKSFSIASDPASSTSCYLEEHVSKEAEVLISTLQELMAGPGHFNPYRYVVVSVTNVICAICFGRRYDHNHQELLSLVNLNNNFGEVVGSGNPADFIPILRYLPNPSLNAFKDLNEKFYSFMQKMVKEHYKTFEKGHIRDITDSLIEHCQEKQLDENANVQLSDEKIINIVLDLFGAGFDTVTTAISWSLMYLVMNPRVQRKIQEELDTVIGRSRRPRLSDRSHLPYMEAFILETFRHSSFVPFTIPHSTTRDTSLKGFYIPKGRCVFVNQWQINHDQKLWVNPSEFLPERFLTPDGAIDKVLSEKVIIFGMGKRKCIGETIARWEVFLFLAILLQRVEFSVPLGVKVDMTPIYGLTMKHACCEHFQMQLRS

`Cn1c(=O)cc(Oc2ccc(F)cc2F)c2cnc(NCC(C)(C)O)nc21`: the AC50 in [1] was 1.76 µM (active); in [3], 0.58 µM (active); in experiment [4], 5.06 µM (active); in experiment [10], 1.09 µM (active). The outcome was “inactive” in experiment [2]; “inactive” in [5]; “inactive” in the experiment with CD38, CD38 (gene 952); “inactive” with CD40, CD40 (gene 958); “inactive” with CD69, CD69 (gene 969); “inactive” in [6]. For the same compound, the outcome in [7], in [8], in [9] and in experiment [11] was inactive.
For `CCc1cc(SCc2sc(-c3ccc(C(F)(F)F)cc3)nc2CN2CCN(c3ccc(OC)cc3)CC2)ccc1OCC(=O)O`, the AC50 was 20 µM (active) in [1]; 13.3 µM (active) in experiment [2]; 30.2 µM (active) in [3]; 38.1 µM (active) in experiment [4]; 24.7 µM (active) in [5]; 10.3 µM (active) with CD38, CD38 (gene 952). Besides, the half-maximal activity concentration (AC50) in the experiment with CD40, CD40 (gene 958) was 11.7 µM (active); with CD69, CD69 (gene 969), 15.1 µM (active); in experiment [6] it was 11.4 µM (active); in [7], 12.2 µM (active); in experiment [8], 14.1 µM (active); in experiment [9], 21.5 µM (active). Besides, the AC50 in experiment [10] was 20 µM (active); in experiment [11] it was 14.2 µM (active). Besides, the compound was classed as inactive in [12].
`CC(C)=CCC/C(C)=C/CO`: the outcome in experiment [1] is “inactive”; in [2] it was “inactive”; in experiment [3] it was “inactive”; in experiment [4], “inactive”; in [5], “inactive”; with CD38, CD38 (gene 952) it was “inactive”. The outcome was “inactive” in the experiment with CD40, CD40 (gene 958); “inactive” with CD69, CD69 (gene 969); “inactive” in [6]; “inactive” in experiment [7]; “inactive” in [8]; “inactive” in experiment [9]. For the same compound, the outcome in experiment [10] and in experiment [11] was inactive.
On to `O=C(OC[C@H]1O[C@@H](OC(=O)c2cc(O)c(O)c(OC(=O)c3cc(O)c(O)c(O)c3)c2)[C@H](OC(=O)c2cc(O)c(O)c(OC(=O)c3cc(O)c(O)c(O)c3)c2)[C@@H](OC(=O)c2cc(O)c(O)c(OC(=O)c3cc(O)c(O)c(O)c3)c2)[C@@H]1OC(=O)c1cc(O)c(O)c(OC(=O)c2cc(O)c(O)c(O)c2)c1)c1cc(O)c(O)c(OC(=O)c2cc(O)c(O)c(O)c2)c1`, for which the outcome in experiment [1], in experiment [2], in experiment [4], in [8] and in experiment [9] was inactive. Besides, the half-maximal activity concentration (AC50) in [5] is 6.1 µM (active); with CD38, CD38 (gene 952), 9.88 µM (active); with CD40, CD40 (gene 958), 8.21 µM (active); in the experiment with CD69, CD69 (gene 969), 6.1 µM (active); in experiment [6], 6.1 µM (active); in experiment [7], 6.1 µM (active). In addition, the AC50 was 10.2 µM (active) in experiment [10], 6.18 µM (active) in [13], 9.72 µM (active) in experiment [11] and 2.01 µM (active) in [14].

These data come from PubChem BioAssay (EPA / NIEHS).
